Assay results reported in ChEMBL document CHEMBL1961873, “Compounds: GSK PKIS; Assays: Nanosyn kinase panel” (2012).

What was measured:
[1] = molecular target: Serine/threonine-protein kinase MRCK alpha (Homo sapiens) (UniProt Q5VT25); conditions: at 0.1 µM
[2] = molecular target: Serine/threonine-protein kinase MRCK alpha (Homo sapiens) (UniProt Q5VT25); conditions: at 1 µM
[3] = molecular target: Serine/threonine-protein kinase MRCK beta (Homo sapiens) (UniProt Q9Y5S2); conditions: at 0.1 µM
[4] = molecular target: Serine/threonine-protein kinase MRCK beta (Homo sapiens) (UniProt Q9Y5S2); conditions: at 1 µM
[5] = molecular target: Ribosomal protein S6 kinase alpha-5 (Homo sapiens) (UniProt O75582); conditions: at 0.1 µM
[6] = molecular target: Ribosomal protein S6 kinase alpha-5 (Homo sapiens) (UniProt O75582); conditions: at 1 µM
[7] = molecular target: Ribosomal protein S6 kinase alpha-4 (Homo sapiens) (UniProt O75676); conditions: at 0.1 µM
[8] = molecular target: Ribosomal protein S6 kinase alpha-4 (Homo sapiens) (UniProt O75676); conditions: at 1 µM
[9] = molecular target: Ribosomal protein S6 kinase beta-1 (Homo sapiens) (UniProt P23443); conditions: at 0.1 µM
[10] = molecular target: Ribosomal protein S6 kinase beta-1 (Homo sapiens) (UniProt P23443); conditions: at 1 µM
[11] = molecular target: T1, 3-phosphoinositide-dependent protein kinase 1 (Homo sapiens) (UniProt O15530); conditions: at 0.1 µM;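 also: values are mean inhibition of PDK1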
T1 sequence (whole entry): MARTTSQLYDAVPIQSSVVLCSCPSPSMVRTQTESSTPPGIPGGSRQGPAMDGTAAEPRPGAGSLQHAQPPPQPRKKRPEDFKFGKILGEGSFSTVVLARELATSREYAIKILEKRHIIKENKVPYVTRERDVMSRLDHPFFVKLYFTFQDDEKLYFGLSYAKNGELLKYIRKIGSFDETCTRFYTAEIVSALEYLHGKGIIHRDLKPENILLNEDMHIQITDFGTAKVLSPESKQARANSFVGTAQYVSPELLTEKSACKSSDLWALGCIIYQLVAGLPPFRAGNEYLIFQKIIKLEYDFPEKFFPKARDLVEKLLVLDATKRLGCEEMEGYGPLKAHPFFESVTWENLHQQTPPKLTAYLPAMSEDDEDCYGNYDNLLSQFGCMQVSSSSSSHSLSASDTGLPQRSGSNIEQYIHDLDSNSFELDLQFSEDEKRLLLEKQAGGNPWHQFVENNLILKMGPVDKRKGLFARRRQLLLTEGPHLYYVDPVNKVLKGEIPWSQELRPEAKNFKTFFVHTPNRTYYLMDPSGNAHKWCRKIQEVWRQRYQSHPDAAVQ

[12] = molecular target: cAMP-dependent protein kinase catalytic subunit alpha (Homo sapiens) (UniProt P17612); conditions: at 0.1 µM
[13] = molecular target: cAMP-dependent protein kinase catalytic subunit alpha (Homo sapiens) (UniProt P17612); conditions: at 1 µM
[14] = molecular target: Protein kinase C alpha type (Homo sapiens) (UniProt P17252); conditions: at 0.1 µM
[15] = molecular target: Protein kinase C alpha type (Homo sapiens) (UniProt P17252); conditions: at 1 µM
[16] = molecular target: Protein kinase C beta type (Homo sapiens) (UniProt P05771); conditions: at 0.1 µM
[17] = molecular target: Protein kinase C beta type (Homo sapiens) (UniProt P05771); conditions: at 1 µM
[18] = molecular target: Protein kinase C eta type (Homo sapiens) (UniProt P24723); conditions: at 0.1 µM
[19] = molecular target: Protein kinase C eta type (Homo sapiens) (UniProt P24723); conditions: at 1 µM
[20] = molecular target: Protein kinase C gamma type (Homo sapiens) (UniProt P05129); conditions: at 0.1 µM;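 also: values are mean percent inhibition of PKC gamma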

Protein kinase C eta type (Homo sapiens), sequence (P24723 whole entry): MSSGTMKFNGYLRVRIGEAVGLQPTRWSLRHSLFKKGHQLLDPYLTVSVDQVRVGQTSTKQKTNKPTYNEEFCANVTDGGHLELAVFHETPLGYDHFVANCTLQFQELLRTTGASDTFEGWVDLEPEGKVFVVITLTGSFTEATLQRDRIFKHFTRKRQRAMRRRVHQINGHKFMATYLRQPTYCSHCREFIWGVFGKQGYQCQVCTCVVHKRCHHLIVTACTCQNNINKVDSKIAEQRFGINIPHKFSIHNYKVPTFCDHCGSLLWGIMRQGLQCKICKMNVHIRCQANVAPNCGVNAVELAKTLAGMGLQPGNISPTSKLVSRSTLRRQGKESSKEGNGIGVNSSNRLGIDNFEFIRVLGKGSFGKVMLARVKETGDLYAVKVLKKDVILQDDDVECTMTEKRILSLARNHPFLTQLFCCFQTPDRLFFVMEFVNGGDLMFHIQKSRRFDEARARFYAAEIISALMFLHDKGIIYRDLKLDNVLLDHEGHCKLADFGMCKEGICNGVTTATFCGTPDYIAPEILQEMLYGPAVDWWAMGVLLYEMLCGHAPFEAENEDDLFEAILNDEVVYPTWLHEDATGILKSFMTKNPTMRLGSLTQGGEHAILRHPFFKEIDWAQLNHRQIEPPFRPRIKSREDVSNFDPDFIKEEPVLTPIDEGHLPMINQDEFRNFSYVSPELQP
Ribosomal protein S6 kinase alpha-5 (Homo sapiens), sequence (O75582 whole entry, looked up): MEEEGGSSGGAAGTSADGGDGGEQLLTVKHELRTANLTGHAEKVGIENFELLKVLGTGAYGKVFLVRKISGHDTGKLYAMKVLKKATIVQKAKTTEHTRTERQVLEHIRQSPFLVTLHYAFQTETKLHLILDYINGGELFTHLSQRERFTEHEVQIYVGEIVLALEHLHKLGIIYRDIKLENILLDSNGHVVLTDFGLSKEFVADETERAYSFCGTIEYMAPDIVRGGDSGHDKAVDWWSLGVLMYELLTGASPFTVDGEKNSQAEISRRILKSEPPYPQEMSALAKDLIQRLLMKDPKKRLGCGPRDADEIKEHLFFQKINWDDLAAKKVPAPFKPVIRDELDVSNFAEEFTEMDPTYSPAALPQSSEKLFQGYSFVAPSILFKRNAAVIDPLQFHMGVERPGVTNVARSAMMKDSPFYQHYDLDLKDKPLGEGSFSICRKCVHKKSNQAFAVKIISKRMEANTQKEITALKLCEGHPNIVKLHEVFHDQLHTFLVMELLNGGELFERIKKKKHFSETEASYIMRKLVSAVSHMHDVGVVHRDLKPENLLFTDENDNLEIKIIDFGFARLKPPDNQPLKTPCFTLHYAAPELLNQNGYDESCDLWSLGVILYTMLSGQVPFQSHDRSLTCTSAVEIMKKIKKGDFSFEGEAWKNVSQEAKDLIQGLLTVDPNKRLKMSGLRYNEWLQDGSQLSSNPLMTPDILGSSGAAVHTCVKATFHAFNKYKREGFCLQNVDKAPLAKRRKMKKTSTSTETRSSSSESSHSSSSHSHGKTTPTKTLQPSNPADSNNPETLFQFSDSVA
Ribosomal protein S6 kinase beta-1 (Homo sapiens), sequence (P23443 whole entry, looked up): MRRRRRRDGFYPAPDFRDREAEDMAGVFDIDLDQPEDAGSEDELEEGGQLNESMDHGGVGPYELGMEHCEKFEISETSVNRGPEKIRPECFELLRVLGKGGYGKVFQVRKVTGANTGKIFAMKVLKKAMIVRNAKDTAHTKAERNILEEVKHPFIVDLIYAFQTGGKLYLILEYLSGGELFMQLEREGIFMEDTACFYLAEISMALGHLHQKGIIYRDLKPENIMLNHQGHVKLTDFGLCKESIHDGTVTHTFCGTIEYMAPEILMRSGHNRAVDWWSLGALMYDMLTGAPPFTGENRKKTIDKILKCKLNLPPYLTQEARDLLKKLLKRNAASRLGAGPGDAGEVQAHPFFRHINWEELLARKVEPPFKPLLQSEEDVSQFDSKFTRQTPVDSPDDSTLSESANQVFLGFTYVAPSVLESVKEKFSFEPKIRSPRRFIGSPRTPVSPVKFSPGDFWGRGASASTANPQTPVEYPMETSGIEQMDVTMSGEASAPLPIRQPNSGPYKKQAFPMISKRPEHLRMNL
Ribosomal protein S6 kinase alpha-4 (Homo sapiens), sequence (O75676 whole entry, looked up): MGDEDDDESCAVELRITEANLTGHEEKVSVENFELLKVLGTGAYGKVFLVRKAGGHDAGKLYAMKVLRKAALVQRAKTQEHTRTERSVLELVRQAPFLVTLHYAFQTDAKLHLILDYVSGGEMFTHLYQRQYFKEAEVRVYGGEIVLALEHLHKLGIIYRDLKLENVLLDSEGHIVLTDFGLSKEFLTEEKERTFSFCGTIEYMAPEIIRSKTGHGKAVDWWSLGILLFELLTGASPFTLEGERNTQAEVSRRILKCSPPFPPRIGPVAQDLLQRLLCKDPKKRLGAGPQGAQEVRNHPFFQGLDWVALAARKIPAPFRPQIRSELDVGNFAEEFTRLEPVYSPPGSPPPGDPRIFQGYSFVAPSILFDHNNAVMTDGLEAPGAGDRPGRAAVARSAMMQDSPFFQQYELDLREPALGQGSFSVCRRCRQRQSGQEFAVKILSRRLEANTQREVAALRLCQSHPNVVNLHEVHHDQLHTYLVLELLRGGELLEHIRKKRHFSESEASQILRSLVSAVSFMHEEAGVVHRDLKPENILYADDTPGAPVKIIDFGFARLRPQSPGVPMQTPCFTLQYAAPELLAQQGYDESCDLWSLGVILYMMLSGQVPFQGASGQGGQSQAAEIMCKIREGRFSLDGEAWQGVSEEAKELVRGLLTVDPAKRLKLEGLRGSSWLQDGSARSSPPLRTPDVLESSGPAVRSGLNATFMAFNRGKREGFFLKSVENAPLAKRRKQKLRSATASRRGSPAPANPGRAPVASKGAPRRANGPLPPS
Protein kinase C beta type (Homo sapiens), sequence (P05771 2-671 limits assumed): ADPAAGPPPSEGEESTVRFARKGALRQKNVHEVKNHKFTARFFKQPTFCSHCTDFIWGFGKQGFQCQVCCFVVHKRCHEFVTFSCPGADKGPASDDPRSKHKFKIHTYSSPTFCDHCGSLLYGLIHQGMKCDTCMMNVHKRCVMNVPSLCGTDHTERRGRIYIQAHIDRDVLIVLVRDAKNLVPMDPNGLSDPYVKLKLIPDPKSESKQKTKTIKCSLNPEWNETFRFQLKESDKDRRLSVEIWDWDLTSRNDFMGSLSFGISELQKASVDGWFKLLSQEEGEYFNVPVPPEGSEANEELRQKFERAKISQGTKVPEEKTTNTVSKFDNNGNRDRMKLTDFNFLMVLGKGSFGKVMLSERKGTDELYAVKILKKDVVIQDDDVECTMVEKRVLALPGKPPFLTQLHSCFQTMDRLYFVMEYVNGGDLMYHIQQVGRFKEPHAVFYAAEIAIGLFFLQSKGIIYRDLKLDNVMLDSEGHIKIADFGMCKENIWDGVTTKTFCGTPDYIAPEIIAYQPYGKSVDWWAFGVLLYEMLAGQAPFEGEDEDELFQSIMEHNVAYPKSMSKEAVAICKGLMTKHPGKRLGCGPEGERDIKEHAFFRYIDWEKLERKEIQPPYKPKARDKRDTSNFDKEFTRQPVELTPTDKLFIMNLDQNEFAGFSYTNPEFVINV

| SMILES | inhibition [1] | inhibition [2] | inhibition [3] | inhibition [4] | inhibition [5] | inhibition [6] | inhibition [7] | inhibition [8] | inhibition [9] | inhibition [10] | inhibition [11] | inhibition [12] | inhibition [13] | inhibition [14] | inhibition [15] | inhibition [16] | inhibition [17] | inhibition [18] | inhibition [19] | inhibition [20] |
| --- | --- | --- | --- | --- | --- | --- | --- | --- | --- | --- | --- | --- | --- | --- | --- | --- | --- | --- | --- | --- |
| CCn1c(-c2nonc2N)nc2ccc(F)cc21 | -0.42% | 3.28% | -0.61% | 1.2% | 7.13% | 21.2% | 3.5% | 10.8% | 3.92% | 28.4% | -0.67% | 2.75% | 6.34% | 1% | 1.33% | 2.61% | 15.6% | 6.39% | 26.6% | 4.75% |
| NS(=O)(=O)c1ccc(-c2cc3ccncc3cc2OCc2ccccc2)cc1 | -0.66% | -1.1% | -1.66% | -2.27% | 1.89% | 0.96% | 1.86% | 2.64% | 1.3% | 2.04% | 3.11% | 1.4% | 0.52% | 0.12% | 1.77% | 0.43% | 3.25% | 4.33% | 3.62% | 1.21% |
| NS(=O)(=O)c1ccc(Nc2cc(-c3cccc(O)c3)n[nH]2)cc1 | 0.59% | 0.11% | 0.64% | 1.33% | 5.25% | 5.94% | 2.94% | 9.16% | 0.39% | 2.83% | 1.78% | 3% | 2.6% | 1.01% | 1.85% | -3.34% | 1.78% | 3.19% | 2.17% | 2.3% |
| O=C(Nc1ccc(Oc2ccc3[nH]c(NC(=O)c4ccco4)nc3c2)cc1)Nc1cc(C(F)(F)F)ccc1F | -0.11% | -0.59% | 1.48% | 2.67% | -0.96% | 1.79% | 1.72% | 5.67% | 14.2% | 58.4% | 2.37% | -0.33% | 0.09% | -3.29% | -2.22% | -0.09% | -1.32% | 1.15% | -0.71% | 2.16% |
| NC(=O)c1sc(-n2cnc3ccccc32)cc1OCc1ccccc1Br | 1.73% | 4.94% | -1.16% | 0.28% | 8.61% | 10% | 2.12% | 4.72% | 1.52% | 4.06% | 1.27% | 1.4% | 4.48% | 1.58% | 2.92% | -0.55% | 0.73% | 5.09% | 2.7% | 1.38% |
| [O-][S+]1CCN(Cc2ccc(-c3ccc4ncnc(Nc5ccc(OCc6ccccc6)c(Cl)c5)c4c3)o2)CC1 | -2.24% | -0.57% | 0.47% | -0.33% | 1.47% | 1.03% | -0.52% | 0.11% | -1.26% | -0.16% | 0.06% | 2.94% | 7.99% | 0.05% | 0.88% | 0.56% | 0.65% | 1.86% | 2.18% | -0.93% |
| CCOc1nccc2c1nc(-c1nonc1N)n2CC | 2.25% | 5.56% | 1.28% | 2.92% | 13.2% | 45.4% | 6.75% | 27.6% | 13.4% | 56.5% | 1.85% | 3.12% | 9.17% | -0.03% | 1.03% | 11.6% | 39.7% | 7.44% | 24.1% | 3.01% |
| NS(=O)(=O)c1ccc(NC=C2C(=O)Nc3ccc4ncsc4c32)cc1 | 3.96% | 20.5% | 5.03% | 15.4% | 11% | 23.1% | 28.8% | 63.9% | 5.33% | 25.6% | 30.1% | 2.64% | 11.8% | 1.14% | 8.8% | 0.12% | 2.75% | 6.21% | 4.18% | 3.84% |
| COC(=O)c1cncc(/C=C/c2c(C)cc(O)cc2C)c1 | -0.75% | 4.85% | -0.09% | 0.48% | 3.93% | 4.33% | 2.57% | 3.67% | 1.37% | 1.04% | -0.19% | 1.8% | 2.3% | 0.98% | 1.39% | 0.78% | 2.09% | 4.57% | 5.34% | 6.64% |
| COc1cc2ncnc(Nc3ccc4c(cnn4Cc4ccccc4)c3)c2cc1OC | 1.92% | 0.94% | -0.95% | -0.76% | 7.1% | 7.6% | 1.21% | 2.89% | 0.98% | 1.35% | 0.98% | 0.6% | -0.11% | 0.53% | 0.88% | 0.81% | -2.42% | 5.6% | 3.69% | 2.66% |
| Nc1nccc(-c2c(-c3ccc(F)cc3)nn3cc(C(F)(F)F)ccc23)n1 | -3.46% | -4.53% | -0.89% | -2.82% | -0.99% | -2.88% | 1.24% | -1.94% | -0.77% | -3% | -0.37% | 0.74% | 2.17% | 0.05% | 1.25% | -1.02% | 0.52% | -1.68% | 1.15% | -1.38% |
| NS(=O)(=O)c1cccc(Nc2cc(-c3ccc(F)cc3)n[nH]2)c1 | -0.33% | 4.84% | -0.58% | 2.02% | 9.72% | 11.4% | 3.37% | 5.59% | 1.79% | 3.12% | 0.96% | 5.01% | 6.49% | 0.02% | 1.69% | 2.83% | 6% | 2.29% | 5.6% | 4.38% |
| COC(=O)c1ccc2c(c1)C(=Cc1cc(Br)c(O)c(Br)c1)C(=O)N2 | 5.51% | 5.34% | -0.51% | -0.15% | 7.14% | 12.2% | 2.52% | 6.18% | 1.57% | 3.47% | -0.14% | 1.68% | 0.85% | 0.87% | 2.31% | -0.23% | -0.51% | 2.26% | 3.91% | 1.07% |
| c1ccc(Cc2nc3ccc(Nc4ncnc5ccccc45)cc3[nH]2)cc1 | -0.57% | -0.25% | -0.96% | -0.17% | 2.76% | 4.26% | 0.49% | 2.83% | 0.76% | 2.79% | 0.78% | 1.15% | 2.76% | 1.22% | 4.52% | 1.26% | 1.59% | 2.55% | 2.75% | 1.69% |
